Source: PubChem BioAssay (National Center for Advancing Translational Sciences (NCATS))
The full list was thinned out, with hits kept by preference.
LmPK inh: qHTS Assay for Inhibitors of Leishmania Mexicana Pyruvate Kinase (LmPK). Q27686. purified LmPK, Kinase-Glo ATP luminescence, 1 h. Potency, µM (titrated, usually from 57.5 µM), inactives show at the top dose activity change, negative = inhibition, usual class: inhibitors. 290,000 tested, 0.37% active; further: potency means the concentration at half of the fitted maximal effect; on the % scale 0 is the no-effect control and ±100 the full control effect
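0.1 nM LmPK, 0.5 mM PEP, 0.1 mM ADP; 50 mM imidazole pH 7.2, 7 mM MgCl2, 50 mM KCl; 1 h RT. Kinase-Glo luminescence readout, normalized to no-enzyme (full inhibition) and uninhibited wells.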
RE007 growth inh: qHTS Assay for Inhibitors of the HIV-1 protein Vpr; S. pombe RE007 Vpr strain, BacTiter-Glo ATP luminescence, 24 h; Potency, µM (top dose mostly 92.2 µM), for the others: top-dose activity change, negative = less growth, hits mostly inhibitors; 360,000 tested, 0.21% active; AID 651644, 2012; active means well fitted falling curve with a large enough effect; inconclusive means small, poorly fitted or top-dose-only effect; inactive means no such curve, though single readings can be large or run the other way; further: potency means the concentration at half of the fitted maximal effect; on the % scale 0 is the no-effect control and ±100 the full control effect; nearly all actives have a fitted effect of over 50% in size
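Fission yeast RE007 carrying one integrated HIV-1 vpr copy, seeded at OD 0.01 in PMG+AL medium with 23 nL pinned compound. Grown 24 h at 30 degrees; viability read by BacTiter-Glo luminescence after 5 min.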
FBPA Giardia inh: qHTS Assay for Inhibitors of Fructose-1,6-bisphosphate Aldolase from Giardia Lamblia; A8B2U2; purified Giardia FBPA; Potency, µM (doses to about 59.6 µM), for the others: at the highest dose activity, negative = inhibition, most hits filed as inhibitors; 290,000 tested, 0.71% active; AID 2451, 2010; further: potency means the concentration at half of the fitted maximal effect; on the % scale 0 is the no-effect control and ±100 the full control effect; nearly all actives have a fitted effect of over 55% in size
Target sequence (A8B2U2 whole entry, looked up): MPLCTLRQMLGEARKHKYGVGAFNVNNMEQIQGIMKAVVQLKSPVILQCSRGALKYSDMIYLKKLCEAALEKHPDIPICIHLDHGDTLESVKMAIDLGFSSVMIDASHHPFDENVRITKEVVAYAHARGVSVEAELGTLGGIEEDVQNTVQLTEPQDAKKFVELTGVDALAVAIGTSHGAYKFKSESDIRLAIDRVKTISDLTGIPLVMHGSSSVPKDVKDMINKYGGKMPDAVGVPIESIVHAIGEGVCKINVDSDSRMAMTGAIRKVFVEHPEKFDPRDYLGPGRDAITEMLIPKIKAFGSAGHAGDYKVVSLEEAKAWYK
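40 nM FBPA preincubated 10 min at RT with compound (up to 57.5 uM final), then substrate plus GAPDH/TPI/NAD/arsenate coupling and diaphorase/resazurin added. Fluorescence read after 20 min at RT, 525/598 nm.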
Shiga toxin inh: A qHTS for Small Molecule Inhibitors of Shiga Toxin. Vero cells, Shiga toxin protein synthesis inhibition reporter. inhibition, % at 38.7 µM. 290,000 tested, 9.2% active. AID 2315, 2010; in the data active means inhibition mostly above about 28%, no sharp cut-off; inactive means mostly below about 43%; further: 0% is about no effect
Tb PYK inh: qHTS of Trypanosoma Brucei Inhibitors; TbPYK enzyme, Kinase-Glo Plus ATP luminescence, 45 min; Potency, µM (titrated, usually from 76.8 µM), for inactives: top-dose activity, negative = inhibition, usual class: inhibitors; 410,000 tested, 0.12% active; further: potency means the concentration at half of the fitted maximal effect; on the % scale 0 is the no-effect control and ±100 the full control effect; nearly all actives have a fitted effect of over 50% in size
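Screened from lowest to highest concentration, compounds were pinned into TbPYK/substrate mixtures, and ADP (130 uM final) was added. Plates sat at room temperature for 45 min prior to Kinase-Glo Plus detection by luminescence.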
CHX counter: Cycloheximide Counterscreen for Small Molecule Inhibitors of Shiga Toxin | 300,000 tested, 12% active | max response, % | AID 2314, 2010 | cell reporter, cycloheximide protein synthesis inhibition counterscreen; in the data active means max response mostly above about 13%, no sharp cut-off; inactive means mostly below about 14%; further: read at 38.3 µM for the half of the compounds with a filed dose; 0% is about no effect
* marks the source's active call; other numbers are inactive results; u = inconclusive; x = no result shown; + = active, no number; [ ] = remark or other dose. Unless noted, the call rests on the fitted dose curve; in most records, active means well fitted curve in the direction sought with a large enough effect; inconclusive means small, poorly fitted or top-dose-only effect, or another doubt; inactive means no such curve, though single readings can be large; an effect the other way counts as inactive or inconclusive.

SMILES	LmPK inh	RE007 growth inh	FBPA Giardia inh	Shiga toxin inh	Tb PYK inh	CHX counter
Cc1cc(C)cc(C(=O)OCC(=O)NCc2cccs2)c1	-3%	7%	6%	-3	-3%	7
CCOc1ccc(NC(=O)Cn2c(=O)n(Cc3ccc(C(=O)NCc4ccc(C)cc4)cc3)c(=O)c3ccccc32)cc1	x	x	x	x	-4%	x
CCn1c(C)nc2cc(C(=O)N/N=C/c3ccccc3C)ccc21	-2%	3%	1%	133*	1%	41*
COC(=O)c1cc(-c2ccccc2)sc1N	5%	-23%	-4%	58*	-8%	26*
CS(=O)(=O)N1N=C(c2ccc(Br)cc2)CC1c1cccs1 (centres undefined)	4%	-13%	0%	48*	28%	32*
CSc1cccc(NC(=O)/C=C/c2ccc(Cl)cc2)c1	-8%	-12%	-14%	51*	2%	40*
CC(CCO)Nc1nc2c(c(=O)n(C)c(=O)n2C)n1Cc1ccc(Br)cc1 (centres undefined)	x	x	x	x	-1%	x
CCn1c(-c2cccnc2Cl)nc2cc(Cl)c(Cl)cc21	4%	1%	24%	78*	4%	40*
COc1ccc(-c2noc(CCCc3ccccc3)n2)cc1OC	-2%	-8%	-4%	21	-12%	12*
Cc1ccc(NC(=O)Cn2ccn(-c3ccccc3)c(=O)c2=O)cc1	x	x	x	x	0%	x
COc1cccc(C(=O)Nc2ccc(-c3nc4ccccc4s3)cc2Cl)c1	x	x	x	x	1%	x
COc1ccc(C(=O)Nc2nnc(-c3cccs3)s2)cc1	-7%	-17%	7%	60*	-6%	43*
CCCCCCC1/C(=N\NC(=O)c2ccccc2)CCC1C(=O)OC (centres undefined)	2%	-1%	23%	80*	-15%	35*
NC(=O)CSc1nc2c(oc3ccccc32)c(=O)n1-c1ccccc1F	x	x	x	x	0%	x
COc1cccc(COc2ccc3c(C)cc(=O)oc3c2)c1	-6%	4%	0%	79*	-4%	31*
CCOC(=O)C1(CCCc2ccccc2)CCN(C(=O)CCn2cnnn2)CC1	0%	14%	-3%	33	-4%	6
CCOC(=O)C1(CCc2ccccc2)CCN(C(=O)CCn2cnnn2)CC1	6%	4%	-1%	21	0%	12*
O=C1NC(c2cccs2)Nc2sc3c(c21)CCCC3 (centres undefined)	-4%	-3%	u	87*	u	38*
Cc1ccc(C(=O)Cn2ncsc2=N)cc1	-1%	-6%	1%	127*	-7%	52*
C/C(=N/NC(=O)CNC(=O)COc1ccccc1)c1ccc(Cl)cc1	3%	-2%	0%	-3	4%	12
O=C(Nc1ccccc1F)c1ccn[nH]1	4%	2%	3%	47*	6%	22*
CC(=O)Nc1ccc(NC(=O)C2CC(=O)N(c3cccc(C)c3C)C2)cc1 (centres undefined)	1%	1%	1%	23	-12%	7
C=CCc1c(C)nc(-c2ccccc2)nc1N/N=C/c1ccncc1	6%	-11%	-8%	30	1%	23*
O=C(Cn1ccsc1=NC(=O)C(F)(F)F)c1ccccc1	5%	-10%	-1%	71	-1%	30*
CCCCCCCSc1nsc(N)n1	-1%	-19%	-4%	65*	-15%	3
SMILES	LmPK inh	RE007 growth inh	FBPA Giardia inh	Shiga toxin inh	Tb PYK inh	CHX counter
Cc1ccc2nc(NC(=O)C3CCN(S(=O)(=O)c4cc([N+](=O)[O-])ccc4Cl)CC3)sc2c1	0%	4%	-20%	+	-4%	13*
O=C(NNC(=S)Nc1cccc(C(F)(F)F)c1)c1ccncc1	x	-2%	x	x	-19%	x
C/C(=N\OCC(=O)Nc1ccccc1C(=O)O)c1cccs1	10%	3%	u	98*	5%	34*
COCCNC(=O)Nc1cc(C(=O)NCc2ccc(C(C)C)cc2)ccc1N1CCCC1	x	x	x	x	1%	x
CC(C)c1ccc(C(=O)NNC(=O)c2ccncc2)cc1	-2%	-9%	1%	20	11%	1
Cc1ccc(NC(=O)c2ccc(CNS(=O)(=O)c3ccc4c(c3)C(C)(C)C(=O)N4C)cc2)cc1F	x	x	x	x	3%	x
COC(=O)C1=NN(C(=O)c2cccc(Br)c2)C(O)(c2ccc(Cl)cc2)C1 (centres undefined)	11%	18%	12%	-9	5%	-1
Cc1ccc(C(=O)c2cn(Cc3cccc(C)c3)c3nc(C)ccc3c2=O)cc1	x	x	x	x	-2%	x
CCCCc1ccc(/C=C2\C(=O)c3ccccc3C(O)=C2C(=O)OCC)cc1	-19%	x	u	30*	x	16*
COc1ccc(Cn2c(C3CC3)nc3ccc(NC(=O)C4CC4)cc3c2=O)cc1	-10%	24%	-3%	84*	1%	24*
CCCCOC(=O)Nc1cccc(C(=O)OCC)c1	-3%	-6%	5%	83*	1%	21*
O=C(Nc1ccccc1)N1CCCC2CCCCC21 (centres undefined)	-1%	9%	-5%	94*	-8%	45*
O=C(CSCC(=O)N1CCOCC1)Nc1ccccc1	3%	-7%	2%	-2	-20%	-4
Cc1ccc(Oc2ncc(CN3CCOCC3)s2)cc1	-3%	5%	2%	61*	4%	24*
COc1ccc(OC)c(CNC(=O)C2CCN(c3nc4ccccc4nc3C(F)(F)F)CC2)c1	x	x	x	x	-10%	x
O=C(c1cc(-c2ccc(Br)cc2)on1)N1CCCC1	-3%	-10%	3%	118*	-6%	33*
O=C1CC(SCc2nc3ccccc3[nH]2)C(=O)N1c1ccc(F)c(Cl)c1 (centres undefined)	5%	-5%[3.69 µM]	-3%	-6	x	-3
Cc1c(Cl)cccc1N=Cc1ccc([N+](=O)[O-])s1	-2%	16µM*	-1%	2	-20%	14
CCn1c(Cn2nnc(-c3ccccc3)n2)nnc1SCC(=O)Nc1ccc(N(C)C)cc1	4%	6%	-3%	-26	-22%	-7
FC(F)(F)c1nnc2c(Sc3ccc(Cl)cc3)nc3ccccc3n12	3%	-9%	1%	26	-16%	-7
Cc1cccn2cc(-c3c[nH]c4ccccc34)nc12	3%	24%	-18%	122*	3%	41*
O=C(COC(=O)CNS(=O)(=O)c1cccc(Br)c1)NC(=O)Nc1ccc2c(c1)OCCO2	1%	2%	0%	63*	1%	35*
